Hits are enriched below; roughly 4.1% of the tested compounds scored in any of these assays.
PolyA inh: blocks polyadenylation in yeast reporter cells. activity score, % at 12 µM. AID 1875. 300,000 tested, 0.02% active. S. cerevisiae SKY197-pL101 polyadenylation reporter, beta-gal luminescence; efflux-impaired pdr1/pdr3 knockout yeast; score 100 = 6 SD above DMSO;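 active = lowest replicate activity score at least 50, where 100 means six control SD above control mean; inconclusive = lowest score under 50 but half or more replicates reach 50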;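 note: yeast exposed to compound for 9 h at 30 °C; higher score means more reporter readthrough which indicates perturbed polyadenylation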
DAX1 inh-1: inhibits human nuclear receptor DAX1 | P51843 | HEK293 Gal4-DAX1 luciferase reporter, luminescence | inhibition, % at 6.75 µM | 340,000 tested, 0.99% active;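 active = inhibition above the mean over all tested compounds plus 3 SD, cut at about 4.2% in these data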;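 note: 0% = DAX1-transfected cells with DMSO and 100% = empty-vector control cells with DMSO; inhibition shows as a rise in luminescence from relieved DAX1 repression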
DAX1 inh-2: DAX1 (NR0B1) inhibition, primary screen; HEK293T StAR-luciferase reporter, SF-1/DAX-1 repression relief; inhibition, % at 6.8 µM; 370,000 tested, 1.1% active; AID 652010;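 active = inhibition above the mean over all tested compounds plus 3 SD, cut at about 3.6% in these data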;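 note: 0% = DAX-1 cells with DMSO and 100% = cells lacking DAX-1 with DMSO; higher inhibition means more luminescence from relief of DAX-1 repression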
hgDAF-12 ag: hgDAF-12 agonism, primary luciferase screen | 370,000 tested, 1.8% active | HEK293 GAL4-hgDAF12 UAS-luciferase reporter, agonist luminescence; normalized to butyrate control | activation, % at 6.8 µM | AID 687014;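 active = activation above a cutoff set at the mean of all screened compounds plus 3 SD, cut at about 10% in these data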;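 note: 0% = DMSO wells and 100% = sodium butyrate wells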
hcDAF-12 act: activators of H. contortus DAF-12 nuclear receptor | activation, % at 6.8 µM | 370,000 tested, 1.4% active | HEK293 hcDAF-12 lit1-tk-luc reporter, luminescence; 0% DMSO, 100% Δ7-dafachronic acid;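 active = activation above the mean of all tested compounds plus 3 SD, cut at about 5.5% in these data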;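 note: 100% = response to 3 µM Δ7-dafachronic acid high control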
ssDAF-12 act: S. stercoralis DAF-12 activation, primary screen; HEK293 ssDAF-12/GRIP1 lit1-tk-luc reporter, luminescence; % of 3 µM dafachronic acid response; 370,000 tested, 1% active; activation, % at 6.8 µM;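 active = activation above the mean over all tested compounds plus 3 SD, cut at about 0.9% in these data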;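 note: 0% = DMSO-only wells and 100% = 3 µM delta7-dafachronic acid wells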
hgDAF12 ag: confirmation of H. glycines DAF-12 agonists | shares compounds with hgDAF-12 ag | HEK293 GAL4-hgDAF12 luciferase reporter, agonist mode; percent of butyrate response | activation, % at 6.8 µM | 3,300 tested, 80% active | AID 743050;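 active = mean activation over triplicate wells above the hit cutoff derived from the earlier primary screen, cut at about 11% in these data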;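 note: 0% = DMSO low control and 100% = 2 mM sodium butyrate high control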
LXRb DAF12 ctr: activates human LXR-beta, counter-screen for DAF-12 agonists | shares compounds with hgDAF-12 ag | HEK293 Gal4-LXR luciferase reporter, 24 h | activation, % at 6.8 µM | 3,300 tested, under 10 active | AID 743051;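 active = mean activation of the triplicate above a set limit carried over from the primary screen, none filed active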
Target sequence (P55055 whole entry, looked up, the tested form may be a part): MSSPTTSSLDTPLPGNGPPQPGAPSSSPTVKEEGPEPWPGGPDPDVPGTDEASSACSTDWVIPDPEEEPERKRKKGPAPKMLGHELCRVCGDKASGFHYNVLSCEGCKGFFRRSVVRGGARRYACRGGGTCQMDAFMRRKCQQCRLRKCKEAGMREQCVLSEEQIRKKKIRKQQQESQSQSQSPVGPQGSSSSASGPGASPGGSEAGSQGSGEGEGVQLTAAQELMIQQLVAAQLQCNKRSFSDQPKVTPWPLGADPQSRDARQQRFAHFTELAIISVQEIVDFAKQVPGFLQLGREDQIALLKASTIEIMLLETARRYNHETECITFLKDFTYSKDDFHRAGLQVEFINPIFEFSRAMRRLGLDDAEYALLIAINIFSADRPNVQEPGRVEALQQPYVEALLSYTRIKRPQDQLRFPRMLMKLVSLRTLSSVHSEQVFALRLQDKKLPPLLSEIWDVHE
An asterisk follows results filed as active; u = inconclusive; x = no result given.

SMILES	PolyA inh	DAX1 inh-1	DAX1 inh-2	hgDAF-12 ag	hcDAF-12 act	ssDAF-12 act	hgDAF12 ag	LXRb DAF12 ctr
CC1=C(C(=O)Nc2ccccn2)C(c2ccc(Br)cc2)NC(=S)N1 (centres undefined)	23	3	1	17*	5.7*	-1	5	0
Cc1ccc(OCC(=O)Nc2ccccc2F)cc1C	-7	2	4	16*	3	1	13*	1
CC1CCCN(C(=O)c2cc3c(=O)n4ccccc4nc3s2)C1 (centres undefined)	-10	1	1	7	5	0	x	x
COC(=O)[C@]12C[C@H](CC(=O)NCc3cccc4ccccc34)C(=O)N(Cc3ccc(Cl)cc3Cl)C1=C[C@H](C(C)C)O[C@@H]2C1CC1	x	x	-1	0	1	-1	x	x
CN(Cc1ccccc1)C(=O)OCc1cn(Cc2cccc(F)c2)nn1	x	x	0	0	0	-1	x	x
COc1ccc(CNC(=O)COC(=O)/C=C/c2cccc(Cl)c2)cc1	x	1	0	-2	-1	-1	x	x
O=C1C2CCCN2C(c2ccccc2F)N1c1ccc(Cl)cc1 (centres undefined)	11	0	0	1	2	-1	x	x
CCOc1cc(C(=O)Nc2cccc(C(C)=O)c2)ccc1OCC(=O)N1CCCCC1	-20	1	0	-1	-2	-1	x	x
O=C(CSc1nnc(NC(=O)c2ccccc2Cl)s1)Nc1ccc2c(c1)oc1ccccc12	19	x	2	14*	4	0	11*	0
COc1ccc(N2CCN(CCNS(=O)(=O)c3c(C(C)C)cc(C(C)C)cc3C(C)C)CC2)cc1	x	x	-3	-2	-4	-1	x	x
O=C(COC(=O)c1ccc(Sc2ncn[nH]2)c([N+](=O)[O-])c1)Nc1cccc(Cl)c1F	x	x	-1	0	2	-1	x	x
CCOC(=O)CSc1nc2cc3c(cc2cc1C#N)OCO3	x	2	3	14*	4	1	15*	1
O=C(NC1CCCC1)c1cc(-c2cccs2)on1	-11	4.7*	2	47*	6.1*	0	43*	1
CC(=Nc1ccc(Br)cc1)c1sc2ccccc2c1O	-9	4	2	13*	6.0*	0	21*	1
Cc1ccc(-c2nnc(-c3ccc4ccccc4c3)o2)cc1	x	2	1	7	3	0	x	x
O=C(Nc1ccc(F)c(Cl)c1)c1ccccc1NC(=O)C1CCCCC1C(=O)O (centres undefined)	x	1	1	7	2	0	x	x
Cc1c(Cc2ccccc2)c(=O)oc2c(C)c(OC(C)C(=O)NCC3CCC(C(=O)O)CC3)ccc12 (centres undefined)	-13	3	1	-3	1	-1	x	x
O=Cc1ccc(-c2nc3ccccc3s2)o1	-5	-1	2	14*	6.0*	0	11*	0
CCCC(C)Sc1nc2c([nH]1)c(=S)n(C)c(=O)n2C (centres undefined)	x	-2	-1	-3	4	-1	x	x
O=C(NCc1ccco1)c1cc(-c2cccs2)on1	-19	3	1	23*	3	-1	22*	0
COCCN(C(=O)CSc1cc(C)c2ccccc2n1)c1c(N)n(CC(C)C)c(=O)[nH]c1=O	x	0	-1	2	0	-1	x	x
CCCCOC(=O)Nc1ccc(N2CCOCC2)cc1	10	3	1	6	2	-1	x	x
O=C(Nc1nc2ccccc2s1)Nc1ccc(F)cc1F	u	3	1	14*	6	0	15*	1
C(=C\c1nc(-c2cccnc2)no1)/c1ccccc1	-8	1	2	13*	3	1.0*	12*	0
Cc1cccc(OCCCC(=O)Nc2nc3ccccc3[nH]2)c1	-10	-1	0	14*	0	-1	7	0
SMILES	PolyA inh	DAX1 inh-1	DAX1 inh-2	hgDAF-12 ag	hcDAF-12 act	ssDAF-12 act	hgDAF12 ag	LXRb DAF12 ctr
COCCn1c(SCC(=O)Nc2ccc(F)cc2)nc2c([nH]c3ccccc32)c1=O	-7	-1	0	3	5	0	x	x
Clc1ccc2nc(CSc3nnc(-c4c[nH]c5ccccc45)o3)cn2c1	x	-1	0	-1	0	-1	x	x
C/C(=N/OCc1ccc(Br)cc1)c1ccccn1	1	2	3.7*	23*	5	0	22*	1
Cn1cc(Br)c(C(=O)NNC(=O)c2ccc(Br)cc2)n1	x	1	2	14*	0	-1	4	0
O=C(NCC(c1ccccc1)c1ccccc1)[C@H](Cc1ccccc1)NC1(C(=O)NC2CCCCC2)CCCC1	x	x	x	-4	-1	-2	x	x
COc1cccc(CSc2nc3ccncc3[nH]2)c1	4	-1	3	15*	2	0	14*	1
O=C(NCC1CCCO1)c1cc(-c2ccccc2)on1 (centres undefined)	4	4.3*	2	42*	6.5*	0	48*	1
CCS(=O)(=O)N1Cc2ccccc2CC1C(=O)Nc1cccc(OC)c1 (centres undefined)	u	1	0	14*	3	0	4	0
C/C(N)=C(/C#N)C(=O)CSc1nnc(Nc2ccccc2)s1	7	1	2	15*	3	-1	10	0
Cc1cccc(NC(=O)CSc2nccn2Cc2ccco2)c1	-8	2	3.9*	14*	2	-1	13*	1
O=C(c1cc(-c2ccc(Br)cc2)on1)N1CCCC1	0	2	3	19*	4	1	15*	1
O=C1OCC(CO)(CO)N=C1NNc1cc(Cl)ccc1Cl	-26	0	0	3	4	1	x	x
CCC1(CC)NC(=O)N(CC(=O)OCC(=O)Nc2cc(OC)ccc2OC)C1=O	x	0	-1	-2	1	-1	x	x
CCc1ccc(-c2cc(C(=O)N/N=C/c3c[nH]c4ccccc34)[nH]n2)cc1	1	0	-3	18*	3	1	1	0
COc1ccc(/C=N/N=C(\N)c2nonc2N)cc1OC	-4	3	2	9	0	-1	x	x
Cc1cc(C)n2nc(C(=O)Nc3ccc4c(c3)OCO4)cc2n1	-16	2	4.2*	15*	4	0	15*	1
Cc1cn([C@H]2C[C@H](O)[C@@H](/C=C/C(=O)NCc3ccc4c(c3)OCO4)O2)c(=O)[nH]c1=O	x	x	0	0	1	0	x	x
Cn1nc(C(C)(C)C)cc1C(=O)N1CCCCC1c1cc(C(=O)NCc2cccnc2)no1 (centres undefined)	x	x	0	-2	-2	-1	x	x
